This is a sample that favours compounds with a hit; in the whole collection about 8.1% have one here.
Epigenetic derep – Quantitative High-Throughput Screen for Regulators of Epigenetic Control. Potency, µM (titrated, usually from 53.9 µM), actives largely listed as activators. 0.2% of 280,000 active. murine LDR cells, GFP reporter derepression, 30 h. AID 1865, 2009; further: nearly all actives have a fitted effect of over 60% in size
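Readout is the number of GFP-expressing murine LDR cells, counted by cytometry following washing. Cells were treated with compound for 30 h at 37 C; the stably integrated CMV-GFP locus is normally silent.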
PINK1 expr mod – A Quantitative High throughput Screen to Identify Chemical Modulators of PINK1 Expression | PINK1 immunofluorescence, high-content cytometry, 24 h | 0.2% of 410,000 active | AID 624263, 2012 | Potency, µM (doses to about 76.6 µM), usual class: activators; active means well fitted activation curve with a large enough effect; inconclusive means small, poorly fitted or top-dose-only effect; cell line not stated here; further: nearly all actives have a fitted effect of over 65% in size
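Compound titrations (5 concentrations, 24 h) on a stable cell line; DMSO and CCCP controls. Endpoint: fixed-cell PINK1 immunofluorescence with mitochondrial, cell and nuclear markers, scanned by microplate cytometer.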
Sfp inh – qHTS Assay for Inhibitors of Bacillus subtilis Sfp phosphopantetheinyl transferase (PPTase). 3.5% of 310,000 active. Potency, µM, hits mostly inhibitors. Biochemical Sfp PPTase activity, qHTS. 4'-phosphopantetheinyl transferase ffp (Bacillus subtilis), Q9F4F7. AID 1490, 2009;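 further: the enzyme is Sfp with the accession as filed and its product quenches rhodamine fluorescence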
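Step 1, compound plus 15 nM Sfp-PPTase, 15 min, room temperature. Step 2, add rhodamine-CoA (5 uM) and BHQ-2-YbbR (12.5 uM). Step 3, read 525/598 nm fluorescence at 0 and 30 min.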
RORg inh – qHTS for inhibitors of ROR gamma transcriptional activity | Nuclear receptor ROR-gamma (Mus musculus), P51450 | Drosophila S2 Gal4-RORgamma UAS-luciferase reporter, 20 h | Potency, µM (top dose mostly 53.6 µM), most hits filed as inhibitors | 5.4% of 310,000 active; further: nearly all actives have a fitted effect of over 60% in size
Target sequence (P51450 whole entry, looked up, the tested form may be a part): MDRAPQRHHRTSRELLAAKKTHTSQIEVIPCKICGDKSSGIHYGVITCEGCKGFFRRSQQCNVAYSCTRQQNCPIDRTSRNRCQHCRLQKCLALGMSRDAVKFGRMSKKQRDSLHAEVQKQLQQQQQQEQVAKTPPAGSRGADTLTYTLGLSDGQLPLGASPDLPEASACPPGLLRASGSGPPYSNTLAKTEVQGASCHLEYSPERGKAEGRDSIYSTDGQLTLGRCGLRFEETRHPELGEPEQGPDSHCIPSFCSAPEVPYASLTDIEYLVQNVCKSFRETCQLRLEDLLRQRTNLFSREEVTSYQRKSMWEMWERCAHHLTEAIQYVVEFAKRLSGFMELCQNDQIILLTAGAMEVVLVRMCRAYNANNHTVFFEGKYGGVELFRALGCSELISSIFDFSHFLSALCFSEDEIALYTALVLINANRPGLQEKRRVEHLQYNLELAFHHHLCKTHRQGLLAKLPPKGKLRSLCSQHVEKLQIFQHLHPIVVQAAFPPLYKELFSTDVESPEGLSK
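Stably transfected Drosophila Schneider cells are the test system, with ROR gamma fused to Gal4 and luciferase under UAS control; luminescence is read after 20 hr of 700 uM copper sulfate induction at ambient temperature.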
VP16 counter – VP16 counterscreen qHTS for inhibitors of ROR gamma transcriptional activity; Drosophila S2 Gal4-VP16 UAS-luciferase, luminescence, 20 h; Potency, µM (titrated, usually from 53.6 µM), hits mostly inhibitors; 3.5% of 310,000 active;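 further: Gal4-VP16 expression switched on by copper sulfate through the metallothionein promoter; nearly all actives have a fitted effect of over 50% in size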
ClpP mod – qHTS Assay for Activators of ClpP | ATP-dependent Clp protease proteolytic subunit (Bacillus subtilis (strain 168)), P80244 | purified B. subtilis ClpP, FRET peptide cleavage, 20 min | Potency, µM (top dose mostly 57.5 µM) | 1.9% of 340,000 active | AID 651965, 2013; active means well fitted falling curve with a large enough effect; inconclusive means small, poorly fitted or top-dose-only effect; inactive means no such curve, though single readings can be large or run the other way; further: the source files actives as falling curves though it sought activators and does not explain the sign; nearly all actives have a fitted effect of over 65% in size
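Purified B. subtilis ClpP, 10 microg/mL final in Tris/HCl pH8 with KCl, BSA, glycerol and Tween-20, cleaved an Abz/nitrotyrosine-quenched decapeptide. Fluorescence (ex 320, em 430) was read at 0 and 20 min at room temperature. Delta was normalized to 5.8 microM ADEP and DMSO/no-enzyme controls.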
Of the large screens only hits and unclear results are named; the others gave an inactive call. Unless noted, the call rests on the fitted dose curve; in most records, active means well fitted curve in the direction sought with a large enough effect; inconclusive means small, poorly fitted or top-dose-only effect, or another doubt; inactive means no such curve, though single readings can be large; an effect the other way counts as inactive or inconclusive.

CCOC(=O)Cn1c(=O)cc(C(F)(F)C(F)(F)F)c2c(C)nn(CC)c21	none (no result: Sfp inh, RORg inh, VP16 counter)
Cc1ccc(CNC(=O)CCCN2C(=O)COc3ccc(C)cc32)cc1	none (no result: Sfp inh, RORg inh, VP16 counter)
C/C(=N\Nc1nc(-c2ccccc2)cs1)c1cccs1	Sfp inh 56.2µM
COc1cccc(N2CC(O)=C(c3nc4ccccc4c(=O)[nH]3)C2=N)c1	PINK1 expr mod inconclusive, VP16 counter inconclusive, ClpP mod 25µM
COc1ccc(-c2cc(-c3ccccc3)nc(N3CCCC3)n2)cc1OC	ClpP mod 25µM
Cc1cc(=O)n(CC(=O)NC(C)c2ccccc2)c2c1c(C)nn2-c1cccc(F)c1 (stereo not drawn)	none (no result: Sfp inh, RORg inh, VP16 counter)
CC1CCN(C(=O)c2cccc(NC(=O)c3nsc4ccccc34)c2)CC1	none (no result: Sfp inh, RORg inh, VP16 counter)
COc1ccc(-c2cc(C(=O)NCCCN3CCCC3=O)c3ccccc3n2)cc1	ClpP mod inconclusive (no result: Epigenetic derep, Sfp inh, RORg inh, VP16 counter)
Cc1[nH]c2ccccc2c1/C=N/Nc1nc(Nc2ccccc2)nc(N2CCOCC2)n1	RORg inh inconclusive
O=C(O)/C=C/C(=O)Nc1ccc(N2CCOCC2)nc1N1CCOCC1	Sfp inh 10µM, RORg inh inconclusive, VP16 counter inconclusive (no result: ClpP mod)
Cc1ccc2[nH]c(=O)c(CN(Cc3ccccc3)Cc3nnnn3Cc3ccco3)cc2c1	none (no result: Epigenetic derep, Sfp inh, RORg inh, VP16 counter)
S=C(NCC1CCCO1)Nc1ccccc1 (stereo not drawn)	RORg inh 11µM (no result: ClpP mod)
CN(CC(=O)Nc1ccccc1Br)C(=O)CCc1nc2ccccc2c(=O)[nH]1	none (no result: Epigenetic derep, Sfp inh, RORg inh, VP16 counter)
O=C(Cc1ccccc1)NC(=S)Nc1cc(C(F)(F)F)ccc1Cl	RORg inh 1.6µM
Cc1nc2c(c(C)c1CCC(=O)NCc1ccc(Cl)cc1)c(=O)n(C)c(=O)n2C	none (no result: Sfp inh, RORg inh, VP16 counter)
COC(=O)c1cc(C(=O)Nc2nc3ccccc3[nH]2)cc([N+](=O)[O-])c1	RORg inh 1.4µM (no result: Epigenetic derep, ClpP mod)
Cc1ccc(C2=[N+]([O-])C3(CCCCC/C3=N\NC(N)=O)N(O)C2(C)C)o1 (stereo not drawn)	none
Cc1nn(CCc2nn[nH]n2)c2nc(C(F)(F)F)cc(C(F)(F)F)c12	ClpP mod 10µM
N#CC(c1ccc(Cl)cc1)c1nc2ccccc2nc1C(F)(F)F (stereo not drawn)	RORg inh inconclusive, VP16 counter 10µM
CCCn1c(Cc2ccccc2)n[nH]c1=S	RORg inh 15.8µM, VP16 counter inconclusive
CCCCS(=O)(=O)N1CCc2nc(COc3ccccc3)c3c(c2C1)CO[C@@H](C)C3	none (no result: Epigenetic derep, PINK1 expr mod, RORg inh, VP16 counter, ClpP mod)
COCCn1c(CCc2ccccc2)n[nH]c1=S	RORg inh 11µM, VP16 counter inconclusive
O=C(c1ccco1)N1N=C(c2cccs2)CC1c1ccccc1O (stereo not drawn)	ClpP mod inconclusive (no result: Epigenetic derep)
CC(C)NC(=O)c1cn([C@H]2CC[C@@H](NC(=O)/C=C/c3cccs3)CC2)nn1	none (no result: Epigenetic derep, Sfp inh, RORg inh, VP16 counter, ClpP mod)
N#Cc1c(NC(=S)NC(=O)Cc2cccs2)sc2c1CCCCC2	RORg inh 5µM, VP16 counter 16µM
C=CCn1c(SCC(=O)NCCCC(=O)OCC)nc2scc(-c3ccco3)c2c1=O	Sfp inh 18µM (no result: ClpP mod)
OC(c1cccnc1)c1ccc2c(c1)CN(Cc1ccc(-c3ccccc3Cl)o1)CCO2 (stereo not drawn)	none (no result: Epigenetic derep, Sfp inh, RORg inh, VP16 counter, ClpP mod)
Cc1ccccc1C(=O)O/N=C(\c1ccccc1)c1ccccn1	RORg inh inconclusive, VP16 counter inconclusive
Cc1nc(C(=O)NNC(=O)c2ccc(Cl)cc2)cs1	RORg inh 4µM, VP16 counter inconclusive (no result: ClpP mod)
C/C=C/C1=Cc2ccccc2C(C(C(=O)OC)C(=O)OC)N1C(=O)OC (stereo not drawn)	none (no result: PINK1 expr mod, ClpP mod)
CCC(=O)Nc1ccc(-c2nc3ccccc3c(=O)o2)cc1	VP16 counter 16µM (no result: ClpP mod)

Bioassay records as filed in PubChem.
